Assay results reported in PubChem BioAssay AID504853 (Southern Research Specialized Biocontainment Screening …, 2011).
Entries with a potency or affinity are not part of this list. A number with no mark means an inactive call. No rule for the calls is given here.

experiment: HepG2 cell cytotoxicity, dose response, cytotoxicity control, set 3 (AID 504853); details: series mostly up to 50 µM; viability: at the top concentration

Going from `COC(=O)C(Nc1nc(SCC(=O)NC2CCCCC2)nc2ccccc12)c1ccccc1` (stereo not given) to `CCC(Sc1nc2ccccc2c(=O)[nH]1)C(=O)NC1CCCCC1` (stereo not given), the “viability” value rises from 80.8% to 104%.

First: Cc1cc(=O)[nH]c(=S)[nH]1
Second: Cc1cc(=O)[nH]c(SCC(=O)NC2CCCCC2)n1
The “viability” value of the first is higher: 98.9% for the first, 89.2% for the second.

First: CC(C)NC(=O)CSc1nc2ccccc2c(=O)[nH]1
Second: CNC(=O)CSc1nc2ccccc2c(=O)[nH]1
The “viability” value of the first is lower: 93.4% for the first, 109% for the second.

First: CCC(Sc1nc2ccccc2c(=O)[nH]1)C(=O)Nc1cccc(OC)c1 (stereo not given)
Second: COc1cccc(NC(=O)CSc2nc3ccccc3c(=O)[nH]2)c1
The “viability” value of the first is higher: 100% for the first, 97.3% for the second.

`Cc1nc(SCC(=O)NCCC(C)C)[nH]c(=O)c1C` and `CC(C)CCNC(=O)CSc1nc2ccccc2c(=O)[nH]1` are the same in “viability” value: 102% for the first, 102% for the second.

Compared with `CCSc1nc(C)c(C)c(=O)[nH]1`, `CCOC(=O)CSc1nc(C)c(C)c(=O)[nH]1` is lower in “viability” value: 99.4% for the first, 99.2% for the second.

Going from `Cc1ccc(NC(=O)CSc2nc3ccccc3c(=O)[nH]2)cc1Cl` to `CN(C)C(=O)CSc1nc2ccccc2c(=O)[nH]1`, the “viability” value falls from 96.8% to 95.9%.

First: COc1cccc(NC(=O)CSc2nc3c(c(=O)[nH]2)CCC3)c1
Second: CCC(Sc1nc2c(c(=O)[nH]1)CCC2)C(=O)Nc1cccc(OC)c1 (stereo not given)
The “viability” value of the first is higher: 93.1% for the first, 90.7% for the second.

Compared with `CC(Sc1nc2ccccc2c(=O)[nH]1)C(=O)NC1CCCCC1` (stereo not given), `CN1CCC(NC(=O)CSc2nc3ccccc3c(=O)[nH]2)CC1` is higher in “viability” value: 96.2% for the first, 109% for the second.

Going from `CCOC1OC(=O)C(Cl)=C1Nc1ccccc1C` (stereo not given) to `Cc1nc(SCC(=O)N(C)c2ccccc2)[nH]c(=O)c1C`, the “viability” value rises from 98.3% to 99.8%.

First: O=C(CSc1nccc(=O)[nH]1)NC1CCCCC1
Second: Nc1cc(=O)[nH]c(SCC(=O)NC2CCCCC2)n1
The “viability” value of the first is lower: 99.4% for the first, 99.6% for the second.

Going from `O=C(CSc1ncccn1)NC1CCCCC1` to `Cc1cccc(/C=C/C(=O)c2ccc([N+](=O)[O-])o2)c1`, the “viability” value rises from 97.8% to 98.6%.

In the case of `Cc1ccc(NC(=O)COC(=O)CCc2c[nH]c3ccccc23)cc1[N+](=O)[O-]`, the “viability” value is reported as 99.5%.
